Source: the supplement of paper PMC13380429
Values without a mark were called inactive.

Tested on: Vero E6 infected with SARS-CoV-2
Assay: inhibition of SARS-CoV-2 cytopathic effect; higher = more antiviral protection, active = above 15
Conditions: 48 h

Structure (SMILES) | inhibition of SARS-CoV-2 cytopathic effect (1 nM) [%] | inhibition of SARS-CoV-2 cytopathic effect (8.33 nM) [%] | inhibition of SARS-CoV-2 cytopathic effect (100 nM) [%] | inhibition of SARS-CoV-2 cytopathic effect (833.33 nM) [%] | inhibition of SARS-CoV-2 cytopathic effect (10000 nM)
CCOc1ccc(Cc2cc([C@@H]3O[C@H](SC)[C@@H](O)[C@H](O)[C@H]3O)ccc2Cl)cc1 [sotagliflozin] | -0.94 | -2.52 | -1.14 | -3.56 | -3.65%
CN(C)c1ccc2nc3ccc(=[N+](C)C)cc-3sc2c1 [methylene-blue] | -2.26 | -2.37 | -2.19 | 8.6 | -7.29%
Cc1cc(Nc2nc(N[C@@H](C)c3ncc(F)cn3)ncc2Cl)[nH]n1 | -1.19 | -0.46 | -0.68 | 0.25 | 0.25%
CSC[C@H](N)C(=O)O [S-methylcysteine] | 4.21 | 3.63 | 1.96 | -0.82 | 0.31%
CCN(CC)CC#CCOC(=O)C(O)(c1ccccc1)C1CCCCC1 (stereo not given) [oxybutynin] | -1.83 | -0.13 | -0.11 | 0.84 | 8.9%
CC[N+](CC)(CC)CCOc1ccc(/C=C/c2ccccc2)cc1 | -0.65 | 1.39 | 2.2 | 1.89 | 7.99%
Nc1ncnc2c1c(-c1cnc3[nH]ccc3c1)nn2C1CCCC1 | -1.07 | -0.16 | 0.41 | -3.88 | -16.5%
CN(C(=O)Cc1ccc(Cl)c(Cl)c1)[C@H](CN1CCCC1)c1ccccc1 | 4.62 | 6.47 | 6.09 | -0.24 | 34.8% (active)
O=C(Nc1ccc(C(=O)O)c(O)c1)c1ccccc1 [benzoylpas] | 0.82 | -2.28 | 0.45 | -0.08 | -0.85%
C=C[C@](C)(O)CC[C@@H]1[C@@]2(C)CCCC(C)(C)[C@@H]2CC[C@@]1(C)O [sclareol] | 0.36 | -0.46 | -0.66 | -1.37 | -4.46%
CC(C)n1nc(-c2cc3cc(O)ccc3[nH]2)c2c(N)ncnc21 | 1.52 | 2.09 | 1.4 | 2.07 | -1.69%
CNCCC=C1c2ccccc2CCc2ccccc21 [nortriptyline] | 1.29 | -0.85 | 0.56 | 1.26 | -4.8%
COc1ccc(N2CCOCC2)c2sc(NC(=O)N3CCC(C)(O)CC3)nc12 [tozadenant] | 1.95 | 8.03 | -0.04 | -0.08 | -2.66%
c1ccc2c(c1)CCC[C@H]2Nc1nc2ccccc2[nH]1 | 2.74 | 2.66 | 1.8 | -1.92 | -0.48%
COC1=C[C@@H]2[C@@H]3Cc4ccc(OC)c(O)c4[C@]2(CCN3C)CC1=O [sinomenine] | -1.85 | 0.19 | -1.8 | 2.51 | 0.68%
C[C@@H](NC(=O)c1ncnc(N)c1Cl)c1ncc(C(=O)Nc2cc(C(F)(F)F)c(Cl)cn2)s1 | -0.01 | 6.23 | 4.35 | 4.42 | -1.31%
CC(C)c1cc2c(cc1S(=O)(=O)O)[C@@]1(C)CCC[C@@](C)(C(=O)O)[C@@H]1CC2 [ecabet] | -2.02 | 0 | -1.76 | 0.14 | -0.11%
CC1(COc2ccc3c(c2)ncn3-c2ccc3cccc(N4CCC(N)CC4)c3n2)COC1 [crenolanib] | -0.58 | 1.15 | 2.74 | 2.21 | 0.74%
CCOC(=O)c1cnc2c(cnn2CC)c1NN=C(C)C [etazolate] | -0.85 | 4.04 | 0.13 | 1.35 | -1.47%
CC#CC(=O)N1CCC[C@H]1c1nc(-c2ccc(C(=O)Nc3ccccn3)cc2)c2c(N)nccn12 [acalabrutinib] | 2.14 | -0.44 | 0.31 | -0.11 | -0.34%
O=C(O)CCc1ccc(NCc2cccc3c2CCCN3CCOc2ccccc2)cc1F | 2.94 | 4.34 | -0.81 | 1.53 | 0.9%
OC[C@H]1O[C@@H](c2ccc(F)c(Cc3cc4ccccc4s3)c2)[C@H](O)[C@@H](O)[C@@H]1O [ipragliflozin-L-proline] | 0.82 | -0.16 | 0.41 | 0.42 | 0.4%
